We go through 40 molecules from PubChem BioAssay (Tox21).

Each structure is given as a SMILES string. Records with an inconclusive call do not appear. A number with no mark means an inactive call. Activity calls are given as the source filed them. Calls come from the whole dose curve; as a rule, active = well fitted inhibition curve with a large enough effect in the repeat runs; inconclusive = weak or mixed curves; inactive = no such curve, though single readings can be large or run the other way.
% is set by controls: 0 for no effect and ±100 for the full control effect; potency is the fitted concentration of half-maximal effect.

Sequence of Cytochrome P450 1A2 (Homo sapiens) (P05177 whole entry, looked up): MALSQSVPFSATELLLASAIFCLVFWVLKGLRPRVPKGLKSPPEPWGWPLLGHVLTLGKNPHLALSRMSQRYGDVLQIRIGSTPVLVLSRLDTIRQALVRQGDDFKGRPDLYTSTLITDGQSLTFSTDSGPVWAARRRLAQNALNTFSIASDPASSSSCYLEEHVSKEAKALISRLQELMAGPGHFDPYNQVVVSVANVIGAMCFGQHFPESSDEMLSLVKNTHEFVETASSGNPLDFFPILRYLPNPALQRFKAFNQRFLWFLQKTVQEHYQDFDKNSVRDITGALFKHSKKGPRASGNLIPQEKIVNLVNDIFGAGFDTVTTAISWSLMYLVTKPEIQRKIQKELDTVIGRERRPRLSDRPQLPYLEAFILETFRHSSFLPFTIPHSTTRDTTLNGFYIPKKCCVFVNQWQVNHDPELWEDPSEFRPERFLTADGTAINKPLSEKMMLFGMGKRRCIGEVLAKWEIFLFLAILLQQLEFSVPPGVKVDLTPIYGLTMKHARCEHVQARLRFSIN

For this experiment, the target named is Cytochrome P450 1A2 (Homo sapiens) (UniProt P05177). Kind of experiment: Cytochrome P450 Family 1 Subfamily A Member 2 (CYP1A2) small molecule antagonists: luciferase reporter qHTS assay (AID 1671199). Note: nearly all actives have a fitted effect of over 50% in size. Particulars: P450-Glo CYP1A2 enzyme, luciferin luminescence, 1 h; series mostly up to 115 µM; activity change, negative = inhibition: at the top concentration. An excerpt:
National Center for Advancing Translational Sciences [NCATS]
U.S. Environmental Protection Agency [EPA]
National Institutes of Environmental Health Sciences [NIEHS]
National Toxicology Program [NTP]
U.S. Food and Drug Administration [FDA]
Cytochrome P450 (CYP) enzymes are membrane-bound hemeproteins that play a key role in metabolism of drugs and xenobiotics. Evaluation of the effect of chemicals on CYP isozymes is useful to minimize the adverse drug reactions and toxicities in drug development process. Tox21 chemicals were tested for their effect on CYP enzyme activities by using P450-Glo (TM) screening systems (Promega Corporation, Madison, WI). These systems provide a luminescent method containing proluciferin substrates and are converted to luciferin products by CYP isozymes. The luciferin products formed are detected with a luciferin detection reagent, and the amount of light produced is proportional to CYP activity. P450-Glo (TM) CYP1A2 screening system (Catalog. No. V9770) was used to detect the compounds that interfere in CYP1A2 activity. The positive control compound used for CYP1A2 assay is furafylline (Sigma-Aldrich, St. Louis, MO).
Tox21 Assay Protocol Summary:
Two ul of enzyme-substrate mix was dispensed into medium binding white/solid 1536-well plates (Greiner Bio-One North America Inc., Monroe, NC) using a BioRaptr Flying Reagent Dispenser (FRD, Beckman Coulter, Brea, CA). Compounds dissolved in DMSO and positive control (furafyllline) were transferred to the assay plates at 23 nl using a Pintool station (Wako, San Diego, CA). The assay plates were incubated at room temperature for 10 min. Then 2 ul of NADPH regeneration solution was added to each well of the assay plates using an FRD and incubated at room temperature for 1 h. The reaction was stopped by adding 4 ul of detection reagent using an FRD and after 20 min incubation at room temperature the luminescence signal was measured using a ViewLux plate reader (Perkin Elmer, Shelton, CT). Data were expressed as relative luminescence units.
As for `S=C1NC=NC2N=CNC12` (stereo not given), the Potency was 71 µM (active).
For the molecule `O=[N+]([O-])c1ccc(O)c2ncccc12`, the “activity change, negative = inhibition” value is -18.9% [at 53 µM].
As for `O=C1OC(O)C(C(Cl)Cl)=C1Cl` (stereo not given), the “activity change, negative = inhibition” value was 21.4%.
For `Nc1ccc2c(S(=O)(=O)O)cccc2c1S(=O)(=O)O`, the “activity change, negative = inhibition” value is -7.99% [at 53 µM].
Turning to `CCCCCCCCCCCCN1CCCC1=O`, the Potency is 28.3 µM (active).
Still for that read-out and setting: to `O=C(Cl)c1ccc(Cl)cc1Cl` belongs 63.3 µM (active).
Regarding `CSc1ccc(O)cc1C`, the Potency was 63.3 µM (active).
Take `CC1(C)[C@H](C(=O)OCc2cccc(Oc3ccccc3)c2)[C@@H]1C=C(Cl)Cl`: the “activity change, negative = inhibition” value is -11.2%.
For the molecule `CCn1c2ccccc2c2ccccc21`, the Potency was 3.99 µM (active).
On to `CC(C)C(=O)C(C)C`, for which the “activity change, negative = inhibition” value was -2.4%.
Turning to `CCC1(C)C(=O)N(Cl)C(=O)N1Cl` (stereo not given), the “activity change, negative = inhibition” value was -24.2%.
On the same count and under the same terms, in the case of `C=CC(=O)OCCOC1C2CCC1C1CC=CC12` (stereo not given) it was -16.8% [at 23.6 µM].
Regarding `CCCCCCCCOC(=O)c1cc(O)c(O)c(O)c1`, the Potency was 71 µM (active).
For the molecule `COC(=O)c1ccc([N+](=O)[O-])cc1`, the Potency was 17.8 µM (active).
`C=CC(C)(C)O`: the “activity change, negative = inhibition” value was -19.7%.
In the case of `Cc1ccc(N=Nc2c(O)ccc3ccccc23)c(C)c1`, the Potency was 3.47 µM (active).
For the molecule `COc1cc(OC)nc(NC(=O)NS(=O)(=O)Nc2ccccc2C(=O)N(C)C)n1`, the Potency was 63.3 µM (active).
In the case of `CO[Si](OC)(c1ccccc1)c1ccccc1`, the “activity change, negative = inhibition” value is -13.9%.
In the case of `CC(C)(C)C1=CC(=O)C(C(C)(C)C)=CC1=O`, the Potency is 17.4 µM (active).
Still for that read-out and setting: in the case of `N#Cc1nc(Cl)c(Cl)c(Cl)c1Cl` it was 5.03 µM (active).
For `[Cl][Dy]([Cl])[Cl]`, the “activity change, negative = inhibition” value was -2.53%.
`Oc1ccc(Cl)cc1C1CCCC1`: the Potency is 22.4 µM (active).
Take `Nc1c(Br)cc([N+](=O)[O-])cc1Br`: the Potency is 1.78 µM (active).
Turning to `COCCC(=O)OC`, the “activity change, negative = inhibition” value was -19.2%.
Turning to `CCc1cccc(C)c1N(C(=O)C(=O)O)C(C)COC` (stereo not given), the “activity change, negative = inhibition” value is -12.5%.
Turning to `CC(C)(C)c1cc(CCC(=O)OCCSCCOC(=O)CCc2cc(C(C)(C)C)c(O)c(C(C)(C)C)c2)cc(C(C)(C)C)c1O`, the “activity change, negative = inhibition” value is -12.8% [at 53 µM].
Still for that read-out and setting: in the case of `CCN(CCC#N)c1ccc(N=Nc2ccc([N+](=O)[O-])cc2)cc1` it was -23%.
With `CCCCNc1ccc(NCCCC)c2c1C(=O)c1ccccc1C2=O`, the Potency is 3.79 µM (active).
As to `Cc1ccc(C=O)cc1`, the “activity change, negative = inhibition” value is -6.07% [at 53 µM].
Turning to `Cc1ccc2sc3cccc(C)c3c2c1`, the Potency is 2.52 µM (active).
Still for that read-out and setting: to `CCCCC/C=C\C=C\C(=O)OCC` belongs 37.1 µM (active).
Take `CCCCCCCCCCCC(=O)Cl`: the “activity change, negative = inhibition” value was -8.17%.
Still for that read-out and setting: in the case of `CCOC(=O)OC(=O)OCC` it was -7.99%; in that of `Oc1ccc(C2(c3ccc(O)c(C4CCCCC4)c3)CCCCC2)cc1C1CCCCC1`, -20.4%.
For the molecule `CCCCCc1ccc(O)cc1`, the Potency is 63.3 µM (active).
Turning to `NCc1ccco1`, the “activity change, negative = inhibition” value was -1.33%.
Turning to `c1ccc2occc2c1`, the Potency was 28.3 µM (active).
In the case of `CCN(CC)c1ccc(C=O)c(O)c1`, the Potency is 17.8 µM (active).
As to `CCN(CC)c1ccc(C=O)cc1`, the Potency was 5.64 µM (active).
In the case of `CN1CCN(C)CC1`, the “activity change, negative = inhibition” value was -15.6%.
